Experimental data: PMC7819943, “Rice protein-binding microarrays: a tool to detect cis-acting elements near promoter regions in rice”
The full ranking holds about 35,000 sequences; the median of “fluorescence intensity (a.u.)” is about 10,000, and the highest 2% start at about 52,000. The entries come from a sample that favours the highest values as a whole.

target: T1, OsWOX13 (Oryza sativa, UniProt Q5QMM3 1-267); assay: protein-binding microarray (RPBM); PBS, 2% BSA, 51.3 ng/ul salmon testes DNA, 50 uM zinc acetate, 200 nM TF, 25 C, 1 h; high values mean tight binding; settings: protein: recombinant; tags: N-terminal polyhistidine and DsRed monomer fusion (pET32a); label: CyDye5-dUTP incorporated in the synthesized complementary strand; 3' TTTTT single-stranded linker to array surface; dsDNA, one strand shown
T1 sequence: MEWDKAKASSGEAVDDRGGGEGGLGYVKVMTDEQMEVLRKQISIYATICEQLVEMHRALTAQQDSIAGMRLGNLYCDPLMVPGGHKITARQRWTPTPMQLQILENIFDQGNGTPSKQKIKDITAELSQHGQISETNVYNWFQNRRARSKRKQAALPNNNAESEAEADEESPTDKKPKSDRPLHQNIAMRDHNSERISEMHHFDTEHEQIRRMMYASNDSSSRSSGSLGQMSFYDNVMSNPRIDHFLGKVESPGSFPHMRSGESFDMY
Outline: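 The binding signal for each feature is its fluorescence intensity in arbitrary units. An Axon 4000B scanner was used to read a custom Agilent array that had been made double-stranded with Cy5-dUTP primer extension, blocked with 2% BSA, incubated at 25 °C for 1 h with 200 nM protein in PBS, 2% BSA, salmon testes DNA and 50 µM zinc acetate, and washed. The protein was an N-terminal polyhistidine–DsRed transcription factor fusion from E. coli BL21-CodonPlus, purified on Ni–NTA.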

Row | Sequence | binding signal
1 | CCAAAATTTGATAGAATCTATTCCGAAGCGTCCAATGTTTCGGAGTCACCTAGTGCAG | 33400 fluorescence intensity (a.u.)
2 | TGAGAGTGGCATTTAATTGAATCCTATTATGATGGTGGCACGGAGTCACCTAGTGCAG | 16100 fluorescence intensity (a.u.)
3 | GCAGATTAGTCGTTAGTGGTGACAGAAACGGCAAAAGTGGCGGAGTCACCTAGTGCAG | 6220 fluorescence intensity (a.u.)
4 | GAAACATGTTGAGATTGATTTACATTTTGTGCGCGAGAAGCGGAGTCACCTAGTGCAG | 18000 fluorescence intensity (a.u.)
5 | TCCAATTTACTAATTACCACTTTATACGTACAATTATTGACGGAGTCACCTAGTGCAG | 23500 fluorescence intensity (a.u.)
6 | CATTGATAGATTGCAAAAGCTAGCTGTCTGGGAGATGGTGCGGAGTCACCTAGTGCAG | 49500 fluorescence intensity (a.u.)
7 | CTTTAAACAGTTTGAGTGAATTTAGGGGTACATATTTCTGCGGAGTCACCTAGTGCAG | 6070 fluorescence intensity (a.u.)
8 | AGGAATCGGAATTGATTTCATGCACTGATCGATCCATCCACGGAGTCACCTAGTGCAG | 7970 fluorescence intensity (a.u.)
9 | TGTGATTAATTGGTAATCTGCTTTTACAAGCTTCAATTGCCGGAGTCACCTAGTGCAG | 60400 fluorescence intensity (a.u.)
10 | AAATCCCACTCCAATCACCACCACCTCTTCTCCAATTCCACGGAGTCACCTAGTGCAG | 3840 fluorescence intensity (a.u.)
11 | CACAGAATCCTTAATTAATTATATACATATATTGATCATGCGGAGTCACCTAGTGCAG | 16200 fluorescence intensity (a.u.)
12 | ATGAAATGATTTGATTGAAATATTATGAAATGATTTGAGACGGAGTCACCTAGTGCAG | 39500 fluorescence intensity (a.u.)
13 | AATTTAATTAATGACAAATATAATTAGCTCTCTATCCAGGCGGAGTCACCTAGTGCAG | 55500 fluorescence intensity (a.u.)
14 | CGATTGATTGATTCTTGGTGCTCACTATCTCTAAATTGATCGGAGTCACCTAGTGCAG | 59600 fluorescence intensity (a.u.)
15 | TCTCTATAATTAAACATTCCAATTTCGAAAATGTTGTTAGCGGAGTCACCTAGTGCAG | 8580 fluorescence intensity (a.u.)
16 | CTTAACTGTAACACTATTGCGTTGATTACTTCTACTTATTCGGAGTCACCTAGTGCAG | 15200 fluorescence intensity (a.u.)
17 | TCTTAATTTCTATCAATAATTTAATTTAGCATATAATAACCGGAGTCACCTAGTGCAG | 31300 fluorescence intensity (a.u.)
18 | TGAAAGTAATTTGATGCTATAAGTCAAAGTTAAAGAGATGCGGAGTCACCTAGTGCAG | 3500 fluorescence intensity (a.u.)
19 | CGCGTTGATTAATTAGTCAGTTCGTTAACAACCTCGACTACGGAGTCACCTAGTGCAG | 53000 fluorescence intensity (a.u.)
20 | TCATATAATTGGATTTATAATTAATCACCAATACCAAACTCGGAGTCACCTAGTGCAG | 35300 fluorescence intensity (a.u.)
21 | CCTCATCCCTGATTGTGATTTTCTTTCCACACCACCCGGACGGAGTCACCTAGTGCAG | 19500 fluorescence intensity (a.u.)

Row | Sequence | binding signal
22 | TTCTGTAATTGATGCTCCTGCATTTTAGTGTATAAGTGTACGGAGTCACCTAGTGCAG | 36500 fluorescence intensity (a.u.)
23 | TCTGATTGATGATGACGATGATGGCGGCTGTGCAGCTGAACGGAGTCACCTAGTGCAG | 47600 fluorescence intensity (a.u.)
24 | ATATTTTAAATAGTACTAAATTATTCTATAAATTTGGTCACGGAGTCACCTAGTGCAG | 4350 fluorescence intensity (a.u.)
25 | AAACCATTGCAAATTAACTCTCCAAATGGTTTCAGAGACGCGGAGTCACCTAGTGCAG | 4040 fluorescence intensity (a.u.)
26 | GTTTGGATTGATTATTGGGACAGTGAAATTGACCATTTGACGGAGTCACCTAGTGCAG | 39600 fluorescence intensity (a.u.)
27 | CTTTGACAGACAGATATCCATTCATACGTGCACAGGCGACCGGAGTCACCTAGTGCAG | 55300 fluorescence intensity (a.u.)
28 | GTAAACTGCAATCAATCAGCCATTAAAATCTCATGCTCTGCGGAGTCACCTAGTGCAG | 60000 fluorescence intensity (a.u.)
29 | GAACCTTTTGATTGATTCTCGTCCTACACGCTTGAAGGCGCGGAGTCACCTAGTGCAG | 38200 fluorescence intensity (a.u.)
30 | GACTAACACCCTAGACTGATTAATCAAAGCATTGTGCATGCGGAGTCACCTAGTGCAG | 16800 fluorescence intensity (a.u.)
31 | GATTAATTAGACTTAATAAATTTGTCTCACGGTTTACGGACGGAGTCACCTAGTGCAG | 40500 fluorescence intensity (a.u.)
32 | CTAGATTTATAATTAAATAAATTATTATAATATATAACTCCGGAGTCACCTAGTGCAG | 42700 fluorescence intensity (a.u.)
33 | TAAATTATTTTCTATTTATAAATATGTCGTTTGCCTTATTCGGAGTCACCTAGTGCAG | 4180 fluorescence intensity (a.u.)
34 | CCGATGTTTGATTGTTCGTTTTATTTGAAAGCCTTTTATGCGGAGTCACCTAGTGCAG | 20800 fluorescence intensity (a.u.)
35 | CATTGATTGGCCAGCCGAGGTCTAGCCTCAACCTAGCGTGCGGAGTCACCTAGTGCAG | 54800 fluorescence intensity (a.u.)
36 | TTCTCTAGCCCTAAATATGCCGAAGAATATTCCATGTCTCCGGAGTCACCTAGTGCAG | 64900 fluorescence intensity (a.u.)
37 | TTATTAGATTGACTATAGATAAATTAGATAAATTGGAGTTCGGAGTCACCTAGTGCAG | 53600 fluorescence intensity (a.u.)
38 | TTAGTGCTTAAATGATTAATCTATGGTCTAAATTATCTTTCGGAGTCACCTAGTGCAG | 7610 fluorescence intensity (a.u.)
39 | GAGCAAAACAATAATTAAATATATTTTGATAATAAATTTGCGGAGTCACCTAGTGCAG | 3560 fluorescence intensity (a.u.)
40 | ATTGATTGAGAAAATAATGTTGGTGAATAAATTGTTATATCGGAGTCACCTAGTGCAG | 40700 fluorescence intensity (a.u.)
41 | TTGAGCCTAATTACGCCATGATTTGACAATGTGATGCTACCGGAGTCACCTAGTGCAG | 40200 fluorescence intensity (a.u.)
42 | CATAACTAATTAGTAACACAAAGAATATTGATTAGATGATCGGAGTCACCTAGTGCAG | 43100 fluorescence intensity (a.u.)
